PMC4336329 (PLoS ONE, 2015)
Hit rate of the full screen: of about 310,000 compounds, about 14,000 (4.5%) showed an effect of 50% or more. The effect is printed as a negative number. The full list was thinned out, with strong results kept by preference.

biological target: human ether-à-go-go-related gene (hERG) potassium channel (human, UniProt Q12809); test: primary screen, population patch clamp on CHO cells stably expressing hERG; higher = less effect of the substance
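Note: peak tail current of the secondary pulse compared with the same well before compound.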

human ether-à-go-go-related gene (hERG) potassium channel, sequence (Q12809 whole entry, looked up): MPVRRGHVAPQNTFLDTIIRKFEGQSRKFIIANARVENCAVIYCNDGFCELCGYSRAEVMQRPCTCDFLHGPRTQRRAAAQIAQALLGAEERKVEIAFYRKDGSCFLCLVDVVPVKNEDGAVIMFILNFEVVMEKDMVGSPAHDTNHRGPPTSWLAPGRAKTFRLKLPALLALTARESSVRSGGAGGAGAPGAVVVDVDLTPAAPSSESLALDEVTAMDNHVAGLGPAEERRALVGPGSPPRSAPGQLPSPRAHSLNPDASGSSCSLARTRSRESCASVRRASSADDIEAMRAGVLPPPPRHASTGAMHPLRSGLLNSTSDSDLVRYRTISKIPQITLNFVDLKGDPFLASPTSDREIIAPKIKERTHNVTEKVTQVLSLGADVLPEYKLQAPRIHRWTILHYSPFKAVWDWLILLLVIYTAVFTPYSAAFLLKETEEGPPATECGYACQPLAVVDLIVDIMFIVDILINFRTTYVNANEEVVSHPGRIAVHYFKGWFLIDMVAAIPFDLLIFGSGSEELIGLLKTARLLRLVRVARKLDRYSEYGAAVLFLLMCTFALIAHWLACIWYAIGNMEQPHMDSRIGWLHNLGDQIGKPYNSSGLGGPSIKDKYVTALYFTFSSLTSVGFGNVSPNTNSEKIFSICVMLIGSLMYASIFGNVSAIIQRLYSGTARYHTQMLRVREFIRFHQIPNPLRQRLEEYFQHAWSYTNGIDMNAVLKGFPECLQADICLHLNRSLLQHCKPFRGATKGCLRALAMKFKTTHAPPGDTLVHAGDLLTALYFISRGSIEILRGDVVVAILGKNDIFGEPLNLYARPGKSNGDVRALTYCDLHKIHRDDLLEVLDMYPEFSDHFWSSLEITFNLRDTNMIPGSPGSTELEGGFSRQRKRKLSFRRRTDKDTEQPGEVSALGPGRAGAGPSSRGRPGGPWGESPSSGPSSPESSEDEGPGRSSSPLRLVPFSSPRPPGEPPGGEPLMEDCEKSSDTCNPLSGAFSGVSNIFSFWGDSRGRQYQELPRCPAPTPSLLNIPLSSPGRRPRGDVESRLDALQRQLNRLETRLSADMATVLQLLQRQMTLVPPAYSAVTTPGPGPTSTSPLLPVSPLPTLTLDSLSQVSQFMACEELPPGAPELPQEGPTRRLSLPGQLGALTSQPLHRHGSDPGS

In order of falling “hERG current change (%, negative = inhibition) at 10uM” value:
1. CCc1cc2c(NC(Cc3c[nH]c4ccccc34)C(=O)O)nc(C)nc2s1 (stereo not drawn)  31.3%
2. CCCCC(NC(C)=O)c1nc2ccccc2[nH]1 (stereo not drawn)  23.1%
3. C=C[C@@H]1C2=CCOC(=O)C2=CO[C@H]1O[C@@H]1O[C@H](CO)[C@@H](O)[C@H](O)[C@H]1O  20.1%
4. COc1ccc(-c2c(NC(=O)c3ccco3)oc3ccc(Cl)cc3c2=O)cc1  19.7%
5. CCN1C(Nc2ccccc2)=NC[C@@H]1C  15.2%
6. CCn1c(/C=C/c2cc[n+](C)cc2)nc2ccccc21.[I-]  15%
7. CCCCN1C(Nc2ccccc2)=NC[C@@H]1C  14.4%
8. COc1cc([N+](=O)[O-])ccc1NC(=O)NCc1ccccn1  11.7%
9. COCCNC(=O)c1cc2c(=O)n3cccc(C)c3nc2n1C  11.7%
10. O=C(COC(=O)C1=COCCO1)Nc1cccc(S(=O)(=O)N2CCOCC2)c1  10.8%
11. CC(=O)c1cccc(NC(=O)CSc2n[nH]c(-c3ccncc3)n2)c1  10.5%
12. O=C(COc1ccc(Br)cc1Cl)NC1CCCCC1  9.84%
13. CC(C)COC(=O)Nc1ccccc1C(=O)N1CCOCC1  9.75%
14. CCCCNC(=O)c1cc2c(=O)n3cccc(C)c3nc2s1  7.96%
15. CN(C)c1ccc(-c2nc3cc(N)ccc3o2)cc1  6.31%
16. COC(=O)Cn1cc(/C=C/c2cc[n+](C)cc2)c2ccccc21.[I-]  5.7%
17. CNC(=O)c1c(C)nn(-c2ccc(F)c(Cl)c2)c1-c1cc(C)on1  4.71%
18. N#CCCN1CCN(S(=O)(=O)c2ccc(S(=O)(=O)N3CCCC3)cc2)CC1  4.66%
19. Cc1ccc(Cl)c(OCC(=O)Nc2ccccc2C(=O)NC2CC2)c1  3.5%
20. Cc1cc(C)c(Cn2c3ccccc3c3cnn(CC(=O)NCCN4CCOCC4)c(=O)c32)c(C)c1  2.31%
21. N#CCc1c(C#N)c(N)nc(N2CCCC(CO)C2)c1C#N (stereo not drawn)  1.82%
22. Cc1cccn2c(=O)c3cc(C(=O)N4COCC4(C)C)n(Cc4ccccc4)c3nc12  1.23%
23. Cc1ccc(CC(=O)Nc2ccc(S(=O)(=O)Nc3nccc(C)n3)cc2)cc1  1.2%
24. OC1CCCN(c2ncnc3c2nnn3Cc2c(F)cccc2Cl)C1 (stereo not drawn)  0.989%
25. O=C(COc1ccccc1F)NC1CC1  0.681%
26. CCCCN1C(N)=NC[C@@H]1Cc1ccccc1  0.376%
27. COc1ccc(S(=O)(=O)NCc2ccccn2)c(C)c1C  0.26%
28. CCC(=O)/C=C1/Sc2ccc(OC)cc2N1CC  -4.45%
29. O=C(CCCn1c(=O)c2ccccc2n(Cc2ccccc2)c1=O)NCc1ccco1  -7.47%
30. O=C(COc1ccc(Br)cc1Cl)NC(=O)NC1CCCC1  -9.03%
31. C[C@H]1CN=C(Nc2ccccc2)N1CCc1ccccc1  -9.89%
32. CC(C)CCCN1C(Nc2ccccc2)=NC[C@@H]1C  -11.4%
33. Cc1ccccc1Cn1c2ccccc2c2cnn(CC(=O)NCCCN3CCOCC3)c(=O)c21  -18.6%
34. COc1ccc(C(=O)N(C)c2ccccc2C(=O)NCCc2ccccc2)cc1  -20.2%
35. Cc1cc(OCC(=O)NC2CCN(Cc3ccccc3)CC2)c2c(C)c(C)c(=O)oc2c1  -22.4%
36. O=c1ccn(Cc2ccc(F)cc2)c2ccnc(C(F)(F)F)c12  -25.9%
37. CCN1C(Nc2ccccc2)=NC[C@@H]1Cc1ccccc1  -26%
38. Cc1ccc(CCN2C(Nc3ccccc3)=NC[C@@H]2C)cc1  -35.9%
39. Cl.O=C(COc1ccccc1F)NC1CCN(Cc2ccccc2)CC1  -38.5%
40. CCN(CC)S(=O)(=O)c1ccc(N2CCCC2)c(NC(=O)C2=COCCO2)c1  -40%
41. Cc1ccc(C)c(Cn2c3ccccc3c3cnn(CC(=O)NCCN4CCOCC4)c(=O)c32)c1  -45%
42. O=C(Cn1ncc2c3ccccc3n(Cc3ccccc3)c2c1=O)NCCCN1CCOCC1  -45.2%
43. C=CCn1cc(C(=O)NCC2CCCO2)c(=O)c2cc(S(=O)(=O)N3CCCCCC3)ccc21 (stereo not drawn)  -48.1%
44. O=C(Cn1ncc2c3ccccc3n(Cc3ccccc3F)c2c1=O)NCCN1CCOCC1  -55.2%
45. CCn1cc(/C=C/c2cc[n+](C)cc2)c2ccccc21.[I-]  -56.1%
46. O=C(Cn1ncc2c3ccccc3n(Cc3ccccc3)c2c1=O)NCCN1CCOCC1  -57%
47. CCCCN1C(Nc2ccccc2)=NC[C@@H]1Cc1ccccc1  -66.1%
48. O=C(COc1ccc(Br)cc1Cl)NC1CCN(Cc2ccccc2)CC1  -67.3%
49. CCCCCCCN1C(Nc2ccccc2)=NC[C@@H]1C  -68%
50. COCCNC(=O)c1cc2c(=O)n3cccc(C)c3nc2n(Cc2ccncc2)c1=N  -70%
51. c1ccc(CCCCN2C(Nc3ccccc3)=NC[C@@H]2Cc2ccccc2)cc1  -71.5%
52. O=C(COc1ccc(Br)cc1F)NC1CCN(Cc2ccccc2)CC1  -74%
53. CCCCNC(=O)c1cc2c(=O)n3cccc(C)c3nc2n(Cc2ccncc2)c1=N  -75.1%
54. CCCCNC(=O)c1cc2c(=O)n3cccc(C)c3nc2n(Cc2ccccc2)c1=N  -77.6%
55. CCCCCCCN1C(Nc2ccccc2)=NC[C@@H]1Cc1ccccc1  -83.3%
56. CCNC(=O)c1cc2c(=O)n3cccc(C)c3nc2n(Cc2ccc(C)cc2)c1=N  -88%
57. Cc1ccc(Cl)c(OCC(=O)NC2CCN(Cc3ccccc3)CC2)c1  -115%
